Screens deposited in PubChem BioAssay by National Center for Advancing Translational Sciences (NCATS).
Hits are enriched below; roughly 5.9% of the tested compounds scored in any of these assays.
HEK293 tox – cytotoxicity counter-screen for GLP-1 receptor inverse agonists | HEK293 cAMP-luciferase reporter cells, luminescence, 24 h | AID 624418 | hit rate 0.13% among 410,000 | Potency, µM (doses to about 38.3 µM), usual class: inhibitors;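 further: loss of luciferase light is scored as toxicity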
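Step one: seed cells (200 cells/uL, DMEM with 10% Nu serum, 1% pen-strep). Step two: 12-hour incubation at 37 deg C. Step three: pin 23 nL compound, incubate 24 hr. Step four: add luciferase reagent, read luminescence 12 min later.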
RORg inh – ROR gamma (mouse) transcription inhibition; Drosophila S2 Gal4-RORgamma UAS-luciferase reporter, 20 h; Potency, µM (titrated, usually from 53.6 µM), usual class: inhibitors; hit rate 5.4% among 310,000; further: nearly all actives have a fitted effect of over 60% in size
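Luminescence from a UAS-regulated Photinus luciferase reporter in stably transfected Drosophila Schneider cells is measured; decreased signal marks ROR gamma inhibition. Fusion expression is induced by 700 uM copper sulfate for 20 hr.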
Gal4-VP16 FLuc – counter-screen for ROR gamma inhibitors: Gal4-VP16 reporter; Drosophila S2 Gal4-VP16 UAS-luciferase, luminescence, 20 h; Potency, µM (doses to about 53.6 µM), hits mostly inhibitors; hit rate 3.5% among 310,000; AID 2546;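 further: Gal4-VP16 expression switched on by copper sulfate through the metallothionein promoter; nearly all actives have a fitted effect of over 50% in size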
GLP-1R agonist – GLP-1 receptor (human) agonism. HEK293 GLP-1R CRE-luciferase, luminescence, 4-6 h; cells express a hypersensitive GLP-1R form. Potency, µM (doses to about 45.6 µM), actives largely listed as activators. hit rate 0.007% among 380,000
Target sequence (P43220 whole entry, looked up): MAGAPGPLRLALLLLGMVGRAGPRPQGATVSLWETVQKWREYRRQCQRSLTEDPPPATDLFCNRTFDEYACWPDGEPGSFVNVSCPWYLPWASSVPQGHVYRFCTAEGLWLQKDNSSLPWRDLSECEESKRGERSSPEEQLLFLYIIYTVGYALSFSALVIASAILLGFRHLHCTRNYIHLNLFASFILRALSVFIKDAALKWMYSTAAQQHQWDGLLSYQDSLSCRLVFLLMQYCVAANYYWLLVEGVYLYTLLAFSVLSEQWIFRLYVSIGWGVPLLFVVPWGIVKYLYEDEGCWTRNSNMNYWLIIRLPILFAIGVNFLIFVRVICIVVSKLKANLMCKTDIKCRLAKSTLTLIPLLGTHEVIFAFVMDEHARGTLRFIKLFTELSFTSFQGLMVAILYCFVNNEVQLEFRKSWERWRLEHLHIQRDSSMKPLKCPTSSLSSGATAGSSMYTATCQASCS
GLP1R inv ag – acts as inverse agonist at human GLP-1 receptor | P43220 | HEK293 GLP-1R CRE-luciferase, luminescence, 24 h; GLP-1R form is constitutively active | Potency, µM (highest dose often 38.3 µM), actives largely listed as inhibitors | hit rate 1.6% among 410,000 | AID 624417; further: nearly all actives have a fitted effect of over 55% in size
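Assay principle: reduced luminescence from a cAMP-responsive reporter in HEK293 cells co-expressing a constitutively active GLP-1R. Conditions: 24 hr compound incubation, 37 deg C, 5% CO2.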
Numbers stand for hits; – = inactive; ? = inconclusive; · = no result given; [ ] = another dose, or the depositor's remark. The call rests on the fitted dose curve; in most records, active means well fitted curve in the direction sought with a large enough effect; inconclusive means small, poorly fitted or top-dose-only effect, or another doubt; inactive means no such curve, though single readings can be large; an effect the other way counts as inactive or inconclusive.

SMILES	HEK293 tox	RORg inh	Gal4-VP16 FLuc	GLP-1R agonist	GLP1R inv ag
CC1CCC(C(C)C)C(OC(=O)COC(=O)c2ccc(N)cc2)C1 (stereo not given)	–	–	16µM	–	?
C[C@@]12CCC3c4ccc(OC5C=CC(c6ccccc6)OC5CO)cc4CCC3C1CCC2=O (stereo not given in full)	·	–[10 µM]	–[10 µM]	·	·
CCCCOc1ccc(-c2cc(C(=O)NNC(=S)NCC)c3ccccc3n2)cc1	?	5µM	2.5µM	–	–
CC(=O)OC1CC(OC(C)=O)[C@]2(C)C(CC(OC(C)=O)[C@]3(C)C2CC[C@@]2(C)C(c4ccoc4)OC(=O)C4O[C@]432)C1(C)C (stereo not given in full)	·	?	–	·	·
C=C1C(=O)O[C@@H]2C3OC3(C)CC/C=C(\C)CC[C@@H]12 (stereo not given in full)	·	?	28µM	·	·
CCNC(=S)N/N=C/c1cn(Cc2ccccc2F)c2ccccc12	–	–	–	–	?
Cc1ccccc1NC(=O)c1cn(-c2ccccc2)nc1-c1ccccc1	–	?	–	–	10µM
Cc1ccc(S(=O)(=O)NNC(=S)NC(=O)c2ccc([N+](=O)[O-])cc2)cc1	–	–[10 µM]	?	–	–
CCCOc1cccc(C(=O)NC(=S)Nc2cccc(NC(=O)c3ccccc3Cl)c2)c1	–	?	?	–	–
CCOC(=O)c1c2c(n(-c3ccc(OC)cc3)c1C)C(=O)C(=O)c1ccccc1-2	3.2µM	·	·	–	?
CC(=O)c1cccc(NC(=S)NC(=O)c2ccccc2C)c1	–[0.307 µM]	–	–	–	–[0.307 µM]
O=C(Nc1nc2ccccc2n1CCN1CCOCC1)c1ccc(COc2ccccc2Br)o1	3.5µM	2µM	5.6µM	–	?
C=CC[N+]1([C@H]2C[C@H]3[C@@H]4CC[C@H]5C[C@H](O)[C@@H](N6CCOCC6)C[C@]5(C)[C@H]4CC[C@]3(C)[C@H]2OC(C)=O)CCCC1	·	–	–	–	·
CCCCOC(=O)C1CN(c2ccccc2)N=C1C(C)=O (stereo not given)	–	–	–	–	?
COc1ccc(-c2cc(C(F)(F)F)nc(SCC(=O)Nc3ccc(C(C)=O)cc3)n2)cc1	–	·	·	–	–
COc1ncc2nc(-c3ccc(Cl)cc3)c(=O)n(Cc3cccs3)c2n1	·	–	–	·	·
O=C(CCCOc1ccc(Cl)cc1)N1CCOCC1	–	–	–	–	–
O=c1ccsn1Cc1ccccc1	?	2.2µM	4.5µM	–	–
S=C(Nc1ccc(Br)cc1Cl)NN1CCOCC1	?	3.5µM	18µM	–	–
O=c1c(O)c(-c2ccccc2)oc2ccc3occc3c12	·	–	–	·	·
COc1ccc(Cl)cc1NC(=O)C1CCN(S(=O)(=O)c2ccc3c(c2)CC(C)N3C(C)=O)CC1 (stereo not given)	–	·	·	–	–
Cc1ccc(C)c(N=Nc2ccc(O)c3ncccc23)c1	–	0.11µM	–	–	?
COc1ccc(-n2c(=O)c3sc4ccccc4c3n(CC(=O)NCc3ccccc3)c2=O)cc1	–	·	·	–	–
Cn1nc(C(=O)Nc2nc3ccccc3[nH]2)c2ccccc2c1=O	–	?	?	–	–
S=c1[nH]nc(-c2cccnc2)n1/N=C/c1ccco1	–	?	–	–	–
SMILES	HEK293 tox	RORg inh	Gal4-VP16 FLuc	GLP-1R agonist	GLP1R inv ag
C/C(=N\Nc1ccccn1)c1ccc(OC(F)F)cc1	?	14µM	?	–	–
CN(C)c1ncc2nc(-c3cc(F)cc(F)c3)c(=O)n(C[C@H]3CCCO3)c2n1	·	–	–	·	·
CN1CCN(NC(=O)c2ccc(COc3ccccc3Br)o2)CC1	–	–	–	–	?
CCCCC(=O)NC(c1ccc(C(C)C)cc1)c1ccc2cccnc2c1O (stereo not given)	–	2.5µM	2.8µM	–	?
CO[C@H]1COC(=O)[C@@H](C)COC(=O)[C@H](C)NC(=O)C/C=C\[C@H]1C	·	–[10 µM]	–[10 µM]	·	·
Cn1cccc1/C=C1\SC(=O)N(c2ccc(O)cc2)C1=O	–	2.8µM	–	–	–
CCCn1nnnc1NC(=O)COc1ccc(Br)cc1	–	2.51µM	7.08µM	–	–
CC(C)(C)c1cc(NCc2ccccn2)n2ncc(-c3ccccc3)c2n1	?	0.45µM	1.4µM	–	–
CSc1ccccc1NS(=O)(=O)c1cccc2nonc12	–	11µM	–	–	?
Cn1c(/C=C/c2cccc([N+](=O)[O-])c2)c([N+](=O)[O-])c(=O)n(C)c1=O	?	16µM	?	–	?
CCc1ccc2c(c1)cc(CN(C(=S)Nc1cccc(C)c1)C1CC1)c1nnnn12	–	6.3µM	–	–	–
COc1ccccc1N1C(=O)CC(Sc2nccc(C)n2)C1=O (stereo not given)	–	11µM	?	–	–
CCOc1ccc(-c2cc(C(=O)O)c3ccccc3n2)cc1	–	7.9µM	10µM	–	?
O=C(Nc1cc(C(F)(F)F)ccc1Cl)c1cnn(-c2ccccc2)c1-n1cccc1	–	·	·	·	–
CC(CNC(=O)Cn1c(-c2cccs2)cc2cc(Cl)ccc21)c1ccccc1 (stereo not given)	–	·	·	·	–
CCC(=O)Nc1cc(C)c(O)c(-c2nc3ncccc3o2)c1	–	·	·	·	–
CCCN1CCN(CCCNC(=O)c2ccc3c(Cl)c4c(nc3c2)CCCC4)CC1	?	–	–	–	5.01µM
O=C1c2cccc3c([N+](=O)[O-])ccc(c23)C(=O)N1O	–	?	13µM	–	–
COc1ccc(-n2c(=O)c3c4c(sc3n(C)c2=O)CN(C(C)=O)CC4)cc1	–	·	·	·	–
Nc1nonc1-n1nnc(C(=O)N/N=C/c2ccc(O)cc2)c1CN1CCCCCC1	–	·	·	–	?
CN(C)S(=O)(=O)c1ccc2c(c1)nnn2CCNC(=O)Nc1ccc(Cl)cc1	–	·	·	·	–
Fc1cccc2sc(Nc3nc4cc5c(cc4s3)OCO5)nc12	–	6.3µM	7.1µM	–	–
Cc1nc(N2CCOCC2)c2c(C(=O)NCCc3ccccc3)c(C)oc2n1	–	·	·	·	–
Clc1cccc(-n2ncc3c(NCCCN4CCOCC4)ncnc32)c1	–	·	·	·	?
CC(C)c1nc(=S)n(-c2ccccc2)[nH]1	–	5.6µM	?	–	–
SMILES	HEK293 tox	RORg inh	Gal4-VP16 FLuc	GLP-1R agonist	GLP1R inv ag
CCCC(=O)NC(=S)Nc1nc(-c2ccc(OC)cc2)cs1	?	8.9µM	–	–	–
Nc1ccc(-n2cc(-c3ccccc3)[nH]c2=S)cc1	–	8.9µM	?	–	–
COc1cccc(/C=N/N2C(=O)CSC2=S)c1O	–	4µM	4.5µM	–	–
Cc1[nH]n(-c2cccc3ccccc23)c(=O)c1/C=N/NC(=O)c1cccc([N+](=O)[O-])c1	?	2.82µM	3.55µM	–	–
COc1ccc(N2C(=O)CC(Sc3nccc(C)n3)C2=O)c(OC)c1 (stereo not given)	–	·	·	–	–
O=C(N/N=C\c1cccc(F)c1)c1ccc(-c2ccccc2)cc1	–	–	–	–	–
COc1ccc(CCn2c(=S)[nH]c3ccc(N4CCOCC4)cc3c2=O)cc1OC	–[7.66 µM]	13µM	?	–	–[7.66 µM]
